Assay [1] concerns the target Calcium/calmodulin-dependent protein kinase type II subunit alpha (Homo sapiens) (UniProt Q9UQM7). The following applies: at 1 µM.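 Further: reported value is a mean percent inhibition of CAMK2A.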
The target in assay [2] is Calcium/calmodulin-dependent protein kinase type II subunit delta (Homo sapiens) (UniProt Q13557). The following applies: at 0.1 µM.
Assay [3] has the same target. The following applies: at 1 µM.
Assay [4] deals with T1, Calcium/calmodulin-dependent protein kinase type IV (Homo sapiens) (UniProt Q16566).
T1 sequence (whole entry): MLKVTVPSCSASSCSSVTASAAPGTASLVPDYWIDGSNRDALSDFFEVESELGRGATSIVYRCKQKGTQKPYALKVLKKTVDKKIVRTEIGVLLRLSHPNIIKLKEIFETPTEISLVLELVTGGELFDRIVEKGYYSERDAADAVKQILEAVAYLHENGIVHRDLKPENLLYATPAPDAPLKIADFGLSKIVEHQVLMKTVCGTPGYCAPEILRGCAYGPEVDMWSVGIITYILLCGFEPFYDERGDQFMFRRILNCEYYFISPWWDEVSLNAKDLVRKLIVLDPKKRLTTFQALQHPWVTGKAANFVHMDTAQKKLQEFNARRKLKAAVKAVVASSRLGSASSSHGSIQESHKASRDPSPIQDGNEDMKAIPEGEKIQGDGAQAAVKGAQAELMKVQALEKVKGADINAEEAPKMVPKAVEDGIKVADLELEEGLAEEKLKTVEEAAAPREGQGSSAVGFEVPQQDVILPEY
The following applies: at 0.1 µM.

The target of assay [5] is T1, Calcium/calmodulin-dependent protein kinase type IV (Homo sapiens). The following applies: at 1 µM.
The target of assay [6] is T2, Serine/threonine-protein kinase Chk1 (Homo sapiens) (UniProt O14757).
T2 sequence (whole entry): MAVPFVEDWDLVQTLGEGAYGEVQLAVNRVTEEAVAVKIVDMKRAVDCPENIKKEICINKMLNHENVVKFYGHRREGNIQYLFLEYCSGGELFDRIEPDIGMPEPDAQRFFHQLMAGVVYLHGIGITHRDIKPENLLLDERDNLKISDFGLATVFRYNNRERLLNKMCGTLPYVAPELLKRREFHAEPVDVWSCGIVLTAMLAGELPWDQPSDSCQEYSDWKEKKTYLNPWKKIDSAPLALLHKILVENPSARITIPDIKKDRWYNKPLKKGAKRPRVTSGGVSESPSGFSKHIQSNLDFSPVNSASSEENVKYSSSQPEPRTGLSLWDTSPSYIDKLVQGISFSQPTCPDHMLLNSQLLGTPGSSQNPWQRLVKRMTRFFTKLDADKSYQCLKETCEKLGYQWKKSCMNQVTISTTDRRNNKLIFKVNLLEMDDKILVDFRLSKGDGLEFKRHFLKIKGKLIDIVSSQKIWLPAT
The following applies: at 0.1 µM.

In assay [7] the target is T2, Serine/threonine-protein kinase Chk1 (Homo sapiens). The following applies: at 1 µM.
The target of assay [8] is Serine/threonine-protein kinase Chk2 (Homo sapiens) (UniProt O96017). The following applies: at 0.1 µM.
For assay [9] the target is unchanged. The following applies: at 1 µM.
Assay [10] addresses Death-associated protein kinase 1 (Homo sapiens) (UniProt P53355). The following applies: at 0.1 µM.
The target is the same in assay [11]. The following applies: at 1 µM.
Assay [12] has as its target T3, Serine/threonine-protein kinase DCLK2 (Homo sapiens) (UniProt Q8N568).
T3 sequence (whole entry): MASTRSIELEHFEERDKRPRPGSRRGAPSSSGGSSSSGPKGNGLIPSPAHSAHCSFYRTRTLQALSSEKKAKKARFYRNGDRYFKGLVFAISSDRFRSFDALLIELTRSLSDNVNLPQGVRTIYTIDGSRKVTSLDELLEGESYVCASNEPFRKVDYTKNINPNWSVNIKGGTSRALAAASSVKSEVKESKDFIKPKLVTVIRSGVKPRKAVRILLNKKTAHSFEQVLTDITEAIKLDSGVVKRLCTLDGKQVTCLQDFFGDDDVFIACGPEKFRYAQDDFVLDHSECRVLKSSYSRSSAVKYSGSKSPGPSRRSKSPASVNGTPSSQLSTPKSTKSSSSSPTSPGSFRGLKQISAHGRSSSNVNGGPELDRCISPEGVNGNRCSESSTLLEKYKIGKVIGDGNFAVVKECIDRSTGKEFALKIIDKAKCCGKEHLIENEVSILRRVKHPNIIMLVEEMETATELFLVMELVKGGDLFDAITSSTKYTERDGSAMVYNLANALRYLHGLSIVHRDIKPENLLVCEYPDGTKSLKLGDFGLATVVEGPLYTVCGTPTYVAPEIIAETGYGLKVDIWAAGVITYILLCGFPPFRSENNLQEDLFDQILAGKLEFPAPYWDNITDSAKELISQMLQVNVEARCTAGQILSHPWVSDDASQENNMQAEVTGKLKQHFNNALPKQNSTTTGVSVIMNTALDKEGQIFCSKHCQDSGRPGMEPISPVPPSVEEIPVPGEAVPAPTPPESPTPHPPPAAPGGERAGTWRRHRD
The following applies: at 0.1 µM.

Assay [13] addresses T3, Serine/threonine-protein kinase DCLK2 (Homo sapiens). The following applies: at 1 µM.
Assay [14] has as its target MAP kinase-activated protein kinase 2 (Homo sapiens) (UniProt P49137). The following applies: at 0.1 µM.
Assay [15] shares this target. The following applies: at 1 µM.
Assay [16] concerns the target MAP kinase-activated protein kinase 3 (Homo sapiens) (UniProt Q16644). The following applies: at 0.1 µM.
Assay [17] shares this target. The following applies: at 1 µM.
Assay [18] has as its target Serine/threonine-protein kinase MARK1 (Homo sapiens) (UniProt Q9P0L2). The following applies: at 0.1 µM.
For assay [19] the target is unchanged. The following applies: at 1 µM.
The target of assay [20] is MAP/microtubule affinity-regulating kinase 3 (Homo sapiens) (UniProt P27448). The following applies: at 0.1 µM.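 Further: mean percent inhibition of MARK3 kinase activity, measured within the GSK PKIS screening panel.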

Serine/threonine-protein kinase Chk2 (Homo sapiens), sequence (O96017 whole entry): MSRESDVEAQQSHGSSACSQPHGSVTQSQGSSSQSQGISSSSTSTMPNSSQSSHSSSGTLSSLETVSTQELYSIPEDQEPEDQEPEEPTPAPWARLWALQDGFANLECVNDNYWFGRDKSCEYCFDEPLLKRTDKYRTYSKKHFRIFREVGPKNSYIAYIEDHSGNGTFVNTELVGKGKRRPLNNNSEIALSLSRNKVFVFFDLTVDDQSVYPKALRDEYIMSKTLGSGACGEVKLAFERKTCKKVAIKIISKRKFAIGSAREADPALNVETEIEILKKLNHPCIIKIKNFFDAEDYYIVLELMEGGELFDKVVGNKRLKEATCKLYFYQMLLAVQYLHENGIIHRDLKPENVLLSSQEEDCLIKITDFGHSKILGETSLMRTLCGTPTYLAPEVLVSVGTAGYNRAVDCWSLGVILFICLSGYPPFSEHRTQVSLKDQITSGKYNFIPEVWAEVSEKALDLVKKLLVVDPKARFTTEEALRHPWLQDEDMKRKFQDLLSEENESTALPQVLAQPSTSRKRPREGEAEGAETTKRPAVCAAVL
Calcium/calmodulin-dependent protein kinase type II subunit alpha (Homo sapiens), sequence (Q9UQM7 whole entry): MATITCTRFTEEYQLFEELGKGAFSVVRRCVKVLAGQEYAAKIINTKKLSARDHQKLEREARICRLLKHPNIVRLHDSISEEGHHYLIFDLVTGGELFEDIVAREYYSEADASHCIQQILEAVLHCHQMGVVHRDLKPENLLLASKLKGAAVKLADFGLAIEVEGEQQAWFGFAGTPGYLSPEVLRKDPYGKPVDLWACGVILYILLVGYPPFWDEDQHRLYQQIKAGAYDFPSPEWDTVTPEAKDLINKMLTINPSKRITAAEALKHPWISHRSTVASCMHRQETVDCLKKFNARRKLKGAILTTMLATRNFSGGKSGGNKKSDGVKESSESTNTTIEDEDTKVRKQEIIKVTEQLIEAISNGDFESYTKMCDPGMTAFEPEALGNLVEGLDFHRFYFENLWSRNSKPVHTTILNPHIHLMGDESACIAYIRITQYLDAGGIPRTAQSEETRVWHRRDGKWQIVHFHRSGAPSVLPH
MAP kinase-activated protein kinase 3 (Homo sapiens), sequence (Q16644 whole entry, looked up): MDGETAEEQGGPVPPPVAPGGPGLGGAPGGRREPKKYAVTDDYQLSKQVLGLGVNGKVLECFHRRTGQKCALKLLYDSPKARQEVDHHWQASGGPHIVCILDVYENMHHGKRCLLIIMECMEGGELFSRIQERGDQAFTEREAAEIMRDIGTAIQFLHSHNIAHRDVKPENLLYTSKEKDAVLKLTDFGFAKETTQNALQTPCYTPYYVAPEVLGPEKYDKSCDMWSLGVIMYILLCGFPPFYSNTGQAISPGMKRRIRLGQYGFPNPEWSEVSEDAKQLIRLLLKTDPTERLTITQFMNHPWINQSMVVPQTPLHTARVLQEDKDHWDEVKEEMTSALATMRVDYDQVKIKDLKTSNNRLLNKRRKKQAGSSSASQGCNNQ
MAP kinase-activated protein kinase 2 (Homo sapiens), sequence (P49137 whole entry, looked up): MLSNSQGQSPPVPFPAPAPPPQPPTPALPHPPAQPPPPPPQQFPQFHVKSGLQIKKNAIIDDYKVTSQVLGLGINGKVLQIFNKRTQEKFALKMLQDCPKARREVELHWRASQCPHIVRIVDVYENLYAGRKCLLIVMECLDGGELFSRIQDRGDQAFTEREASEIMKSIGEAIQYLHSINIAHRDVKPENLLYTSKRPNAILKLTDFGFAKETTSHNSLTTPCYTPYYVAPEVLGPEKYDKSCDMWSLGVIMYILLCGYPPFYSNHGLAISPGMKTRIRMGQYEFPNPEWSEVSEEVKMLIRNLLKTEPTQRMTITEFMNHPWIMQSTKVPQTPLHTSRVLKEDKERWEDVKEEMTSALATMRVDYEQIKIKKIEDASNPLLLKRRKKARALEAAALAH
Calcium/calmodulin-dependent protein kinase type II subunit delta (Homo sapiens), sequence (Q13557 whole entry): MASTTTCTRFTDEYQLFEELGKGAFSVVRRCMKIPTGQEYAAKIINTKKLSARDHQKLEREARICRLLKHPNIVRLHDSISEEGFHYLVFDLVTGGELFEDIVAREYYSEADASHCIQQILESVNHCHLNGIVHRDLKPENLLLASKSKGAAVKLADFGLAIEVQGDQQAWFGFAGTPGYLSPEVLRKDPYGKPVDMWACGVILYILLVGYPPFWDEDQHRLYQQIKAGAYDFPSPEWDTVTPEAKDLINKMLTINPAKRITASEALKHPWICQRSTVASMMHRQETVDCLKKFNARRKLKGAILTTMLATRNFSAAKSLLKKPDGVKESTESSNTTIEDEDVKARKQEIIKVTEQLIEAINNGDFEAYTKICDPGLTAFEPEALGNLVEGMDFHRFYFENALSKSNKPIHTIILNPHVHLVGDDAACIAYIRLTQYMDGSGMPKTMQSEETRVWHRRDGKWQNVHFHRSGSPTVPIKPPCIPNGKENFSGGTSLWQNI
Serine/threonine-protein kinase MARK1 (Homo sapiens), sequence (Q9P0L2 whole entry, looked up): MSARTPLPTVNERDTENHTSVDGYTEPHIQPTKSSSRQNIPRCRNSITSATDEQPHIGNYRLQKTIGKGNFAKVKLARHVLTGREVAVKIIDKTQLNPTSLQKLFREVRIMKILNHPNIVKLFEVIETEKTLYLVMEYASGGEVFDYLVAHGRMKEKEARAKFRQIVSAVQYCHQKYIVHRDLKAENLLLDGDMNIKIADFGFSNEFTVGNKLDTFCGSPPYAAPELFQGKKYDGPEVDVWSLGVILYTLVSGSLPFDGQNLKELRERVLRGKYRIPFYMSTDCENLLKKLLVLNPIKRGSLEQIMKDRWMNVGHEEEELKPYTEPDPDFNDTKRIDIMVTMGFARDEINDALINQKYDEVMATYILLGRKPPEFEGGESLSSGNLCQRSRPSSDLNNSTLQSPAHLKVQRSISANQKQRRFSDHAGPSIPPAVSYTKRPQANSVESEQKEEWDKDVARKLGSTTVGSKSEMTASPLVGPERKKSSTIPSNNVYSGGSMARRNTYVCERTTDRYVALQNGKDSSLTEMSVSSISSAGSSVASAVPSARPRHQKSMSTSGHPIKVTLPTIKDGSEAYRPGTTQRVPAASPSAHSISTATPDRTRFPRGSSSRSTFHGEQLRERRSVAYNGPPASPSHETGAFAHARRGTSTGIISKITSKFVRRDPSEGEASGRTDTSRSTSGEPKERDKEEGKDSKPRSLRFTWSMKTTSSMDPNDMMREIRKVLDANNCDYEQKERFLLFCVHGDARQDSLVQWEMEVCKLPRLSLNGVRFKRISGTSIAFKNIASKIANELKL
Death-associated protein kinase 1 (Homo sapiens), sequence (P53355 whole entry, looked up): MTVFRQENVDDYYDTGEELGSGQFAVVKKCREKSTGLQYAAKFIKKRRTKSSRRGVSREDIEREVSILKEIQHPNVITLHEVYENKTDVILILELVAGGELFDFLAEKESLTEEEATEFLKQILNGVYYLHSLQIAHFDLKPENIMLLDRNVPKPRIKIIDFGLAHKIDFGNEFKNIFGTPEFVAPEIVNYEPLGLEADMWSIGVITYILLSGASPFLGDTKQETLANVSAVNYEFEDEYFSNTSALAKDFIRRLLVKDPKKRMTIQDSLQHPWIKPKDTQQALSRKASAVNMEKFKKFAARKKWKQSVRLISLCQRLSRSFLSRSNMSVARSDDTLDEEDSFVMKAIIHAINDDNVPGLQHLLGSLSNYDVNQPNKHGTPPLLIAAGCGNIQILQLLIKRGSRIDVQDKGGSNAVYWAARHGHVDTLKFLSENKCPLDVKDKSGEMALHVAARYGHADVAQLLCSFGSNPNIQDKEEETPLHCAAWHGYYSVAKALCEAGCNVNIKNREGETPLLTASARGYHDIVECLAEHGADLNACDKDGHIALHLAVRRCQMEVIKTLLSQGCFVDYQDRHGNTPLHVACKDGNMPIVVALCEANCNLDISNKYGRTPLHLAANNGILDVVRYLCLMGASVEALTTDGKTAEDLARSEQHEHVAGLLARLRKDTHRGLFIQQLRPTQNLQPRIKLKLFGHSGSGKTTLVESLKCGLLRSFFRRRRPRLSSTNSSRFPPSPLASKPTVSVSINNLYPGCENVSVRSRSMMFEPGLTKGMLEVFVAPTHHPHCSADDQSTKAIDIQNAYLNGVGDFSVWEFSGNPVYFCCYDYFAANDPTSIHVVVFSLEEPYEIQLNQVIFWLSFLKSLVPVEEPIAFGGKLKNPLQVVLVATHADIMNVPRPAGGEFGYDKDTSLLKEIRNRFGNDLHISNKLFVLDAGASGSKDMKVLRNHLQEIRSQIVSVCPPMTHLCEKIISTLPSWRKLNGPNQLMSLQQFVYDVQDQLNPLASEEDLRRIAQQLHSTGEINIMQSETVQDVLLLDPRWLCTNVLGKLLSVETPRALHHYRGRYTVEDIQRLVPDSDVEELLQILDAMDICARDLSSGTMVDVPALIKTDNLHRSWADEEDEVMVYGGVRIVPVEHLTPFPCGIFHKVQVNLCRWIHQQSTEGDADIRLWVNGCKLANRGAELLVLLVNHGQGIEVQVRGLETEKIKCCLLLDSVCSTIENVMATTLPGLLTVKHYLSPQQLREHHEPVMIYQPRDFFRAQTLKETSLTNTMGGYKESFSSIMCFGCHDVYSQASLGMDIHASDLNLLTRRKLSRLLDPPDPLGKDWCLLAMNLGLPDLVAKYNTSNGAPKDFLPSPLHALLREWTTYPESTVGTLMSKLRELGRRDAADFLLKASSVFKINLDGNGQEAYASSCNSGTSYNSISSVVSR

Consider `c1cc(-c2cnn3nc(N4CCOCC4)ccc23)nc(NC2CC2)n1`, for which the inhibition (as a rule, the relative decrease from the control value, in per cent) was found to be 6.53% in [1]; 3.77% in [2]; 9.6% in assay [3]; 1.3% in assay [4]; 2.07% in assay [5]; 3.63% in assay [6]. In addition, the inhibition in [7] was 1.64%; in assay [8], 3.07%; in [9], 7.4%; in assay [10], 3.51%; in [11], 3.38%; in assay [12] it was -0.25%. In addition, the inhibition in [13] was -2.52%; in assay [14], 1.29%; in [15] it was 1.97%; in [16] it was 5.27%; in assay [17] it was 6.31%; in [18] it was 3.55%. Besides, the inhibition in assay [19] amounted to 10.3%; in [20], 4.76%.

As to `CN1CCC(n2cnc(-c3ccc(F)cc3)c2-c2ccnc(Nc3ccccc3)n2)CC1`, the inhibition in [1] was 1.68%; in assay [2], 0.53%; in assay [3], 2.35%; in [4], 0.11%; in [5], 1.45%; in [6], -0.4%. Further, the inhibition in [7] came out at 1.3%; in [8], 1.2%; in assay [9], 2.71%; in [10], 2.63%; in assay [11], 2.54%; in assay [12], 0.09%. Besides, the inhibition in assay [13] is -4.09%; in assay [14], 1%; in [15], 0.41%; in assay [16], 34.8%; in assay [17], 36.9%; in assay [18], 1.99%. The values for the inhibition in assay [19] and in assay [20] were 4.86% and 3.17%, respectively.

Consider `O=C(O[C@H]1CN[C@H](C#Cc2cc3ncnc(Nc4ccc(Cc5ccccc5)cc4)c3s2)C1)N1CCOCC1`, for which the inhibition is -1.9% in [1]; 1.04% in [2]; -0.85% in [3]; -0.04% in assay [4]; -2.21% in [5]; 1.79% in [6]. In addition, the inhibition is 0.1% in assay [7]; 0.28% in assay [8]; 0.95% in assay [9]; 4.84% in assay [10]; 2.13% in assay [11]; -0.4% in assay [12]. Also, the inhibition was 2.31% in assay [13]; 0.76% in assay [14]; -0.1% in assay [15]; 3.66% in [16]; 3.19% in [17]; 1.63% in assay [18]. In addition, the inhibition in [19] was determined as 2.56%; in [20], 2.46%.

`CCn1c(-c2nonc2N)nc2cnc(Oc3cccc(NC(=O)c4ccc(N(C)C)cc4)c3)cc21`: the inhibition amounted to 5.87% in assay [1]; 1.23% in assay [2]; 17.3% in assay [3]; 0.01% in assay [4]; 1.14% in [5]; 0.31% in assay [6]. In addition, the inhibition in [7] is 5.78%; in assay [8], 1.31%; in [9], 8.31%; in assay [10], 1.42%; in [11] it was 0.59%; in assay [12] it was 0.41%. For the same compound, the inhibition was found to be 0.72% in [13]; 1.12% in assay [14]; 0.16% in assay [15]; 2.53% in assay [16]; 2.85% in assay [17]; 2.53% in assay [18]. The inhibition is 10.8% in [19] and 2.76% in assay [20].

As to `CN(C)CCOc1ccc(-c2nc(-c3ccncc3)c(-c3ccc4c(c3)CC/C4=N\O)[nH]2)cc1`, the inhibition was 2.29% in assay [1]; 1.28% in assay [2]; 1.23% in [3]; 0.04% in assay [4]; -0.88% in assay [5]; 2.48% in assay [6]. Also, the inhibition amounted to 5.39% in assay [7]; 1.94% in assay [8]; 4.06% in assay [9]; 3.99% in [10]; 5.09% in assay [11]; 0.7% in [12]. The inhibition in [13] worked out at 1.55%; in assay [14], 1.68%; in [15], 2.27%; in [16], 2.57%; in [17], 4.19%; in assay [18], 2.54%. Also, the inhibition in assay [19] amounted to 3.97%; in assay [20] it was 2.63%.

As for `Nc1nc(-c2ccc(F)cc2)c(-c2ccc3ncccc3n2)s1`, the inhibition in assay [1] is 4.65%; in assay [2], 4.16%; in assay [3] it was 4.81%; in assay [4], -0.44%; in [5] it was -0.24%; in [6], 3.9%. In addition, the inhibition in [7] was 5.94%; in assay [8], 3.09%; in [9] it was 4.06%; in assay [10], 4.26%; in assay [11], 4.25%; in assay [12], 1.89%. For the same compound, the inhibition in [13] came to 1.19%; in [14] it was 2.16%; in assay [15], 1.53%; in [16] it was 11.3%; in [17], 24.6%; in [18] it was 4.82%. Besides, the values for the inhibition in assay [19] and in assay [20] were 7.14% and 3.4%, respectively.

Consider `COc1ccc(CNC(=O)c2ccc(-c3cc(-c4nnc(C)o4)ccc3C)cc2)cc1`, for which the inhibition in [1] was 0.47%; in [2], 0.75%; in assay [3] it was -0.53%; in assay [4], -1.83%; in [5], -4.17%; in assay [6], 6.78%. Besides, the inhibition in [7] was determined as 8.82%; in [8] it was 6.34%; in [9] it was 7.55%; in assay [10] it was 9.67%; in [11] it was 10.2%; in [12], 1.92%. In addition, the inhibition in assay [13] was found to be 2.89%; in assay [14], 4.31%; in assay [15] it was 5.53%; in assay [16] it was 14.5%; in [17] it was 29.3%; in [18] it was 1.53%. In addition, the inhibition in assay [19] stood at 2.91%; in [20] it was 1.55%.

Source of the values: ChEMBL document CHEMBL1961873, “Compounds: GSK PKIS; Assays: Nanosyn kinase panel” (2012).
